Glioma ERSR ind – ER stress response induction in glioma | 420,000 compounds, 0.02% hits | Potency, µM, inactives show at the highest dose activation, usual class: activators | U87-MG GRP78 promoter luciferase reporter, 16 h | AID 602332; further: series mostly up to about 76 µM; % of control where 0% means no effect; nearly all actives have a fitted effect of over 35% in size
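ERSR induction read as luciferase luminescence (Bright-Glo, 10 min at room temperature) in stably transfected human U87-MG glioma cells exposed to compounds for 16 h, using GRP78 as sensor.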
FUS yeast rescue – suppressors of FUS proteinopathy in yeast. 390,000 compounds, 0.24% hits. Potency, µM (doses to about 76.6 µM), actives largely listed as activators. AID 1347120. S. cerevisiae FUS-expressing, growth rescue, OD600, 24 h;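 further: plate controls were DMSO vehicle for no effect and reference control for full effect; nearly all actives have a fitted effect of over 55% in size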
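Steps: raffinose overnight preculture; dilution to OD 0.005 in 2% galactose minimal medium; compound addition (concentration series); 24hr at 30C, 99% humidity; absorbance read at 600 nm.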
aSyn yeast inh – rescues yeast growth from alpha-synuclein toxicity. 370,000 compounds, 0.14% hits. Yeast expressing alpha-synuclein, growth rescue, BacTiter-Glo, 24 h. Potency, µM (series often up to 46.1 µM), inactives show top-dose growth rescue (activation), actives largely listed as activators; further: % of control where 0% means no effect; nearly all actives have a fitted effect of over 65% in size
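Screening used galactose-induced yeast with toxic alpha-synuclein levels, exposed to compound for 24 hr at 30 deg C. Cell growth, read with BacTiter-Glo luminescence, gave the measured signal.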
Abeta yeast res – A-beta toxicity reversal in yeast; 410,000 compounds, 0.063% hits; Potency, µM (series often up to 46.1 µM), usual class: activators; yeast expressing A-beta42, growth rescue, OD600, 48 h; response scale: 0% DMSO, 100% iron-clioquinol control; AID 1347071; further: nearly all actives have a fitted effect of over 55% in size
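Growth rescue measured by 600 nm absorbance after 48 h yeast culture at 30 C with compound. Values normalized between DMSO and an equimolar ferric chloride plus clioquinol control.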
MBNL1 CUG block – blocks human MBNL1 binding to CUG repeat RNA. TR-FRET MBNL1-His/biotin-(CUG)12 binding, 665/545 ratio. Potency, µM (titrated, usually from 57.5 µM), inactives show at the highest dose activity change, negative = inhibition, usual class: inhibitors. 280,000 compounds, 0.036% hits. AID 2675; active means well fitted inhibition curve with a large enough effect in the signal ratio, with a control signal flat, not every such curve was filed as active; inconclusive means small, poorly fitted or top-dose-only effect, or effect the other way, or a change in a side signal; inactive means no such curve, though single readings can be large or run the other way; the % refers to the signal ratio; further: on the % scale 0 is the no-effect control and ±100 the full control effect
Target sequence (Q9NR56 whole entry, looked up): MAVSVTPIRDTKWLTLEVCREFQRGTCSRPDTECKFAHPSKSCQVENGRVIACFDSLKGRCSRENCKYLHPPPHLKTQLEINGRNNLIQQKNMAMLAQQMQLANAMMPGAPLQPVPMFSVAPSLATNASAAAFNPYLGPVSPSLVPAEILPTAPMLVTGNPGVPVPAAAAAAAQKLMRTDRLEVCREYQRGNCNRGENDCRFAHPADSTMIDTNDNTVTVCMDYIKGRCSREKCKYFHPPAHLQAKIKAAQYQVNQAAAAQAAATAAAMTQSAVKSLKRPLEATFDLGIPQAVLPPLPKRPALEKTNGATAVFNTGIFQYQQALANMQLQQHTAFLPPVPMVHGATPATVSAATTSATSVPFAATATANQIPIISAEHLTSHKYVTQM
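Inhibition of protein-RNA binding appears as loss of TR-FRET between terbium anti-His antibody on MBNL1-His and streptavidin-XL665 on biotin-(CUG)12. Activity is normalized to buffer-only and uninhibited-complex controls.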
TDP43 rescue – rescues yeast growth from TDP-43 toxicity. Potency, µM (top dose mostly 46.1 µM), for the others: top-dose growth rescue (activation), usual class: activators. 410,000 compounds, 1.8% hits. TDP-43 expressing yeast growth rescue, BacTiter-Glo, 24 h; further: % of control where 0% means no effect; nearly all actives have a fitted effect of over 50% in size
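Yeast cells expressing TDP-43 under galactose induction are exposed to compounds for 24 hr at 30 deg C. BacTiter-Glo luminescence measures growth, so protective compounds score as activators.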
Active calls of the source: *; i = inactive; ? = inconclusive; / = not tested or not shown. Sampled rows, rich in hits. Any-hit rate of the full collection: about 2%. Unless noted, the call rests on the fitted dose curve; in most records, active means well fitted curve in the direction sought with a large enough effect; inconclusive means small, poorly fitted or top-dose-only effect, or another doubt; inactive means no such curve, though single readings can be large; an effect the other way counts as inactive or inconclusive. Potency means the concentration at half of the fitted maximal effect.

SMILES	Glioma ERSR ind	FUS yeast rescue	aSyn yeast inh	Abeta yeast res	MBNL1 CUG block	TDP43 rescue
COc1ccc(OC)c(CN2CCCC(c3nc(C)ncc3-c3ccc(F)cc3)C2)c1 (configuration not stated)	-4.6%	/	/	/	/	/
COc1cc(=O)n2c(c1C(=O)N(C)Cc1nonc1C)CCN(Cc1ccc(F)cc1)CC2	-2.0%	/	/	/	/	/
CCc1cccc(NC(=S)N(CCN(C)C)C(C)c2ccncc2)c1 (configuration not stated)	-1.6%	i	-5.0%	i	-7.4%	9.2%
Cc1ccc(SCc2nc(-c3cccnc3)no2)cc1	5.1%	i	5.4%	i	5.6%	17.8µM*
CCCCCCCC(=O)N/N=C/c1ccc([N+](=O)[O-])o1	-2.6%	i	4.0%	i	?	20µM*
COC(=O)C1CN(C2CC2)CCS(=O)(=O)N1Cc1cn(Cc2ccccc2)nn1 (configuration not stated)	/	i	/	/	/	/
Oc1ccc(N=Cc2ccc(OCc3ccccc3)cc2)cc1	?	i	1.6%	i	?	25.1µM*
N/C(=N\OC(=O)CC1CCCCC1)c1ccc(Br)cc1	2.2%	/	-18.6%	i	-0.2%	7.94µM*
CCN(C(=O)Cn1c(=O)n(-c2ccccc2)c(=O)c2ccc(C(=O)NCc3ccc4c(c3)OCO4)cc21)c1cccc(C)c1	-2.6%	35.5µM*	/	i	/	6.6%
O=C1C(Br)=Cc2cccc3cccc1c23	-2.8%	i	0.4%	i	?	14.1µM*
O=C(CSc1nccn(-c2ccc(F)c(F)c2)c1=O)NC1CCCC1	-3.5%	i	-10.8%	i	/	25.2%
C=CCNC(=O)c1nc2ccccc2s1	-2.6%	i	-5.0%	i	-9.9%	9.0%
CCN(C)c1nc(C)nc2c1nnn2Cc1ccccc1	/	i	/	/	/	/
COc1cc(/C=C/C(=O)c2c(O)ccc3c(C)cc(=O)oc23)ccc1O	-5.0%	i	5.01µM*	i	7.1%	?
COc1ccc(Cn2cc(COC(=O)NCCc3c[nH]c4ccccc34)nn2)cc1	/	i	/	/	/	/
COc1cccc(CNc2nc3cc(-c4ccc(C)cc4)sc3c(=O)n2C)c1OC	6.5%	i	?	i	/	25.1µM*
Fc1ccc(-c2nn(-c3ccccc3)cc2CNCc2ccccc2)cc1	-9.4%	i	-9.1%	i	-4.6%	-20.0%
COc1ccc(/C=N/NC(=O)C[n+]2ccccc2)c(OC)c1OC	-3.6%	i	22.4µM*	i	/	17.5%
CCOC(=O)c1ccccc1NC(=S)N1CCC(C)CC1	-2.5%	i	0.6%	i	/	11.2µM*
O=C(CCn1c(=O)[nH]c2ccccc21)NCC1Cc2cc(Cl)cc(-c3ccncc3)c2O1 (configuration not stated)	-3.1%	/	/	/	/	/
Brc1ccsc1/C=N/Nc1ccccc1	1.5%	i	-2.0%	i	/	10µM*
Cc1ccc(CN2CCCCC(NC(=O)c3ccc(COc4ccccc4)cc3)C2=O)cc1 (configuration not stated)	/	i	/	/	/	/
C[C@@H](Nc1nc(Cl)nc2nc[nH]c12)c1ccccc1	-5.9%	/	-1.6%	/	/	/
CCOc1cc(/C=N/NC(=O)CN2CCCCC2)ccc1OCc1cccc(Cl)c1	-5.2%	/	0.1%	i	/	12.6µM*
CC(=O)Nc1cccc(-c2nc3ccccc3s2)c1	-0.4%	i	8.0%	i	?	8.91µM*
SMILES	Glioma ERSR ind	FUS yeast rescue	aSyn yeast inh	Abeta yeast res	MBNL1 CUG block	TDP43 rescue
C=CCN1C(=O)[C@@H](CC(=O)NCCCN2CCCC2=O)[C@]2(C(=O)OC)CCCCC=C12	/	i	/	/	/	/
Cc1cnc(-n2ncc(C(=O)NCCc3cccnc3)c2C)nc1-c1cccs1	-3.3%	/	/	/	/	/
CCCCN1C(=O)C(O)(CC(=O)c2ccc(CC)cc2)c2cc(Br)ccc21 (configuration not stated)	?	i	/	i	/	17.8µM*
Cc1ccc(-c2csc3nc[nH]c(=S)c23)cc1	5.0%	i	8.8%	i	-2.1%	17.8µM*
O=C([C@@H]1C[C@H]1c1ccccc1)N1CC[C@H]2[C@H](CCCN2Cc2ccc(F)cc2)C1	/	i	/	/	/	/
CC1CCC2(CCC(=O)N2CCCOC(=O)NC(C)(C)C)CC1 (configuration not stated)	/	i	/	/	/	/
CC(C)(C)c1ccc(-c2nc3n(c(=O)c2C#N)CCS3)cc1	3.6%	i	-3.9%	i	?	20µM*
O=C(CSc1nccn1-c1cccc(Cl)c1)Nc1cccc(C(F)(F)F)c1	-4.5%	i	/	?	/	20µM*
CC1CCCC(NC(=O)CSc2ncnc3ccccc23)C1C (configuration not stated)	1.9%	i	2.4%	i	/	14.1µM*
CC(=O)c1cccc(NC(=O)C2C3C=CC(C4CC34)C2C(=O)O)c1 (configuration not stated)	3.4%	i	1.3%	?	-6.7%	22.4µM*
Cc1csc(NC(=O)CSc2nc3ccccc3s2)n1	1.3%	i	11.9%	i	0.6%	25.1µM*
O=C(NCc1ccc(F)c(F)c1)c1ccc(-c2ccc(F)c(F)c2)c2ccoc12	-3.6%	i	-1.6%	i	/	4.4%
COc1cc([N+](=O)[O-])ccc1NC(=O)NCCCN1CCCC1=O	-3.3%	i	-6.3%	i	?	-25.0%
NC(=O)c1ccc(Br)c(S(=O)(=O)N2CCCCC2)c1	6.5%	i	1.3%	i	1.2%	-5.4%
CCC1CN(CCNC(=O)c2ccc3c(c2)OCO3)Cc2cc(OC)ccc2O1 (configuration not stated)	-3.0%	/	/	/	/	/
O=C(c1cccc(F)c1F)N1CCOc2ccc(CN3CCC(Oc4cccnc4)CC3)cc2C1	-0.9%	/	/	/	/	/
Oc1ccccc1/C=N/Nc1nccnc1Cl	7.8%	i	14.1µM*	?	17.1%	?
CC(C)(C)n1ncc2c(=O)n(Cc3ccc(F)c(F)c3F)cnc21	-3.2%	/	/	/	/	/
